Results reported in ChEMBL document CHEMBL1157539, “Thousands of chemical starting points for antimalarial lead identification” (Nature, 2010).

How the values were obtained:
Type in all cases: functional
Plasmodium falciparum [1] = assay: GSK_TCMDC: Inhibition of Plasmodium falciparum 3D7 in whole red blood cells, using parasite LDH activity as an index of growth. Test compounds present at 2uM
Plasmodium falciparum [2] = assay: GSK_TCMDC: Inhibition of Plasmodium falciparum Dd2 in whole red blood cells, using parasite LDH activity as an index of growth. Test compounds present at 2uM
HepG2 = assay: GSK_TCMDC: Percent inhibition of human HepG2 cell line. Test compounds present at 10uM.

Row | Structure (SMILES) | Inhibition (Plasmodium falciparum [1]) [%] | Inhibition (Plasmodium falciparum [2]) [%] | Inhibition (HepG2) [%]
1 | COc1ccc2nccc(NC(=O)OC3CCC(NCc4ccc5c(n4)NC(=O)CS5)CC3)c2c1 (configuration not stated) | 98 | 39 | 9
2 | COc1ccc(C(=C(C)CC(C)C(=O)O)c2ccccc2)cc1 (configuration not stated) | 95 | 0 | 6
3 | CCc1ccc2nc(-c3ccc(F)cc3)nc(SCC(=O)Nc3sc(C)c(C)c3C#N)c2c1 | 98 | 5 | 0
4 | Cl.NCC(=O)Nc1cccc(Nc2nccc(-c3c(-c4cccc(NC(=O)c5ccccc5)c4)nn4ccccc34)n2)c1 | 96 | 87 | 45
5 | O=C(Nc1ccc(Cn2ncc(N3CCCNCC3)c(Cl)c2=O)cc1)Nc1cc(Cl)cc(Cl)c1.O=C(O)C(F)(F)F | 91 | 17 | 3
6 | CCN(C(=O)CSc1cc(C)c2cc(C)cc(C)c2n1)C1CCS(=O)(=O)C1 (configuration not stated) | 97 | 82 | 5
7 | CNC(=O)C1Cc2c([nH]c3cc(Cl)ccc23)C2(CCN(CCc3ccccc3)CC2)N1 (configuration not stated) | 91 | 3 | 14
8 | CCOc1ccccc1CNc1nccc(NCc2ccccc2OC)n1 | 87 | 66 | 50
9 | Oc1cccc(Nc2nc(NCc3ccco3)c3ccccc3n2)c1 | 100 | 74 | 9
10 | CC(C)CCNc1nc(NCCc2ccccc2)c2cc(O)ccc2n1 | 100 | 97 | 6
11 | COc1ccc2nccc([C@@H](O)CN3CCC(NC(=O)/C=C/c4c[nH]c5c(C)cccc45)CC3)c2c1 | 100 | 88 | 23
12 | COc1ccccc1/C=C/C(=O)N(C)C1CCN(CCCCCNC(=O)/C=C/c2ccc(Cl)c(Cl)c2)C1 (configuration not stated) | 94 | 14 | 10
13 | O=C(NCC1CC1)C1Cc2c([nH]c3ccc(Br)cc23)C2(CCN(CCc3ccccc3)CC2)N1 (configuration not stated) | 88 | 25 | 14
14 | Clc1ccc(-c2csc3ncnc(Cl)c23)cc1 | 94 | 95 | 0
15 | N#Cc1cc([N+](=O)[O-])ccc1-n1nc(C(N)=O)n(Cc2cccc(F)c2)c1=S | 100 | 100 | 6
16 | Cc1c(Cn2ncc(N3CCC(N)CC3)c(Cl)c2=O)cccc1NC(=O)Nc1ccc(-c2ccccc2)cc1.O=C(O)C(F)(F)F | 97 | 43 | 19
17 | COc1ccc(CC2(CO)CCN(Cc3ccc(O)c(Cl)c3)CC2)cc1 | 98 | 14 | 0
18 | FC(F)(F)c1ccc2[nH]c(-c3cccc(-c4cccc(CNCC5CCCO5)c4)c3)nc2c1.O=C(O)C(F)(F)F (configuration not stated) | 100 | 96 | 23
19 | CC(C)NCc1ccc(OCc2cccc(COc3ccc(CNC(C)C)cc3I)c2)c(I)c1.Cl | 100 | 92 | 100
20 | c1ccc(-c2csc(Nc3nc4cc5c(cc4s3)OCO5)n2)nc1 | 81 | 99 | 46
21 | O=C(CN1CCN(C(=O)c2ccco2)CC1)Nc1ccc(Br)cc1Cl | 88 | 79 | 10
22 | CNCCNCc1cccc(-c2cccc(-c3nc4cccc(C)c4[nH]3)c2)c1.O=C(O)C(F)(F)F | 98 | 9 | 6
23 | Cc1ccc(C)c2c1[nH]c1ccc(C3=NCCN3)cc12.Cl | 100 | 0 | 29
24 | COc1ccccc1CCNc1nc(C)cc(N[C@@H](Cc2ccccc2)C(=O)NCc2cccs2)n1.O=C(O)C(F)(F)F | 100 | 73 | 18
25 | Oc1cccc(-c2nc(-c3ccccc3)c(-c3ccc(Oc4ccc(-c5[nH]c(-c6cccc(O)c6)nc5-c5ccccc5)cc4)cc3)[nH]2)c1 | 91 | 96 | 6
26 | Nc1nc(N)c2c(ccc3c2ccn3Cc2ccc(OCc3ccccc3)cc2)n1 | 98 | 1 | 5
27 | Clc1ccc(Cl)c2[nH]c(CNCCCNc3nc4ccccc4[nH]3)cc12 | 100 | 39 | 88
28 | O=C(/C=C/c1ccc(Cl)c(Cl)c1)NCCCCCN1CCC(NC(=O)NC2CCCC2)CC1 | 99 | 31 | 21
29 | O=C(Nc1ccsc1)Nc1cccc(-c2cccc(-c3nc4cc(C(F)(F)F)ccc4[nH]3)c2)c1 | 100 | 100 | 76
